The values that follow come from PubChem BioAssay.

Structures are written as SMILES. Inconclusive results are not listed. Active and inactive are the calls of the source.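 The calls were made as follows, unless noted: active = aptamer binding inhibition above 30%, about 3 SD of noise from non-fluorescent compounds; inactive = inhibition at or below 30%.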

A short description of assay [1]: yeast TOR pathway RPL19A-GFP modulators, primary screen, cell-based, S. cerevisiae, multiplex flow cytometry (AID 1862; in the data active = percent of DMSO control GFP below about 86%;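 also: lower values mimic rapamycin by blocking the RPL19A rise seen in DMSO cells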). The settings on record: S. cerevisiae RPL19A-GFP strain, flow cytometry fluorescence, 3 h; at 10 µM; stronger effect = lower value. A general note: Flow cytometry measures light scatter and fluorescence of single cells or particles in a stream.
A short description of assay [2]: modulators of MEP2-GFP levels in yeast, primary screen, S. cerevisiae, multiplex flow cytometry (AID 1867;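 active = GFP response, as percent of the DMSO control, above the screen-wide mean plus 3 SD, about 139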;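 also: median GFP channel fluorescence of barcode-gated MEP2-GFP cells measured by flow cytometry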). Conditions: S. cerevisiae MEP2-GFP strain, 3 h, at 10 µM, stronger effect = higher value, 100% means same as DMSO wells.
Assay [3] in a line: modulators of CIT2-GFP expression in yeast, primary screen, S. cerevisiae, GFP fusion, multiplex flow cytometry (AID 1870;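 active = percent response above a set limit, the screen-wide mean plus 3 SD, cut at about 130% in these data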;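 also: barcoded CIT2-GFP strain pooled with four other GFP strains with rapamycin as positive control; median GFP fluorescence per well over plate mean of DMSO wells so 100% = DMSO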). The settings on record: 3 h, at 10 µM, stronger effect = higher value.
A short description of assay [4]: modulators of LAP4-GFP expression in yeast, primary screen, S. cerevisiae, multiplex flow cytometry (AID 1873;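 active = GFP signal, as percent of the solvent control, above the screen mean plus 3 SD, about 149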). The settings on record: 3 h, at 10 µM, stronger effect = higher value.
Assay [5] in a line: modulators of AGP1-GFP expression in yeast TOR pathway, primary screen, cell-based, multiplex flow cytometry, S. cerevisiae (AID 1887;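 active = GFP signal above the screen-wide mean plus 3 SD, that is over about 124.5% of the solvent control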;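 also: AGP1-GFP fusion strain of S. cerevisiae within a five-strain barcoded multiplex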). The settings on record: 3 h, at 10 µM, stronger effect = higher value.
A short description of assay [6]: inhibitors of CD8+ T cell-vesicle binding, pilot screen, LFA-1/ICAM-1 modulator project, MLPCN validation set, flow cytometry (AID 2523;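 active = response below a set limit, under 55% cells CD8-positive and vesicle-bound, and CD8 cells' 90th-percentile brightness under 279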;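 as to vesicle binding response: mean PE anti-B7-1 fluorescence of CD8+ cells relative to row control; 100% = QL9-loaded vesicles with DMSO vehicle in the same plate row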). The settings on record: 2C mouse CD8+ T cells, at 7 µM, stronger effect = lower value; double positive events: measured here: CD8+/vesicle+ event percentage.
Assay [7] concerns the target Integrin beta-1 (Homo sapiens) + Integrin alpha-4 (Homo sapiens) (UniProt P13612+P05556). Kind of assay: inhibition of HUTS-21 binding to VLA-4, pilot screen, VLA-4 allosteric modulator project, U937 cells, HUTS-21 mAb, flow cytometry, validation set (AID 2674;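 active = inhibition above 50%, about 3 SD of the validation set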;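 also: antibody binding induced by the VLA-4 ligand LDV present at three times its Kd; 0% = LDV ligand with antibody and no compound and 100% = antibody without LDV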). The settings on record: HUTS-21 LIBS mAb binding, at 6.7 µM, stronger effect = higher value, binding induced by LDV ligand.

A short description of assay [8]: superoxide lowering in aged yeast cells, pilot screen, validation compound set (AID 2706;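 active = superoxide response below 65% of plate, a cut near 3 SD across the whole screen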;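 also: yeast exposed to compound for one week at 30 degrees C before staining; 100% = mean of all compound wells on the same plate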). The settings on record: S. cerevisiae aging, superoxide DHE fluorescence; at 10 µM; stronger effect = lower value.
In assay [9] the target is Beta-adrenergic receptor kinase 1 (Homo sapiens) (UniProt P25098). Briefly: GRK2 binders displacing RNA aptamer, biochemical, validation, human GRK2, bead flow cytometry (AID 488806). The settings on record: bead-bound GRK2, FAM-aptamer displacement, at 10 µM, stronger effect = higher value.
Assay [10] addresses Beta-2 adrenergic receptor (Homo sapiens) (UniProt P07550). Kind of assay: beta2AR agonists driving receptor internalization, pilot screen, cell-based, FAP fluorogen, flow cytometry, validation set (AID 504459;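 active = percent response above 42, roughly 3 SD of non-fluorescent test compounds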;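 also: agonist-driven loss of surface beta2AR via internalization measured by FAP dye flow cytometry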). Conditions: Am2.2-beta2AR cells, FAP surface receptor flow cytometry; at 10 µM; stronger effect = higher value.
The target of assay [11] is AP-2 complex subunit beta (Homo sapiens) (UniProt P63010). Briefly: inhibitors of arrestin peptide binding to AP2, pilot screen, biochemical, validation set, GST-AP2 beads, flow cytometry (AID 504541;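 active = inhibition above 54%, about 3 SD of non-fluorescent compounds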;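 also: AP2 carries R879A mutation and is captured from E. coli lysate; bead-bound FITC arrestin peptide fluorescence measuring arrestin peptide binding to AP2; 0% = DMSO wells and 100% = excess unlabeled arrestin peptide control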). Conditions: FITC arrestin peptide, at 10 µM, stronger effect = higher value, AP2 beta2 appendage fragment, R879A mutant.
Assay [12] is described as follows: yeast V-ATPase proton transport modulators, S. cerevisiae, pHLuorin, HTS validation (AID 504600; in the data active = response above about 15%;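 also: plate controls were DMSO for no effect and reference compound for full effect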). The settings on record: S. cerevisiae pHLuorin cytosolic pH, at 10 µM, stronger effect = higher value.
Assay [13] relates to anti-desmoglein-3 scFv antibody binding to human DSG3. Briefly: inhibitors of anti-DSG3 scFv binding to DSG3, pilot screen, biochemical, validation compound set, bead-based, flow cytometry (AID 588368;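 active = binding below the plate cutoff, the plate median minus 3 SD, with a reading above zero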;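 also: signal is the median channel fluorescence of bead-bound GFP antibody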). Conditions: Protein G beads, DSG3-Fc, scFv-GFP binding, at 10 µM, stronger effect = lower value.
Assay [14] in a line: inhibitors of fungal efflux pumps CDR1, CDR2, MDR1, pilot screen, validation compound set, multiplex, phenotypic (AID 588506;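 active = efflux inhibition above 0.42, the validation set average plus 4 SD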;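 also: Nile Red retained in cells so higher fluorescence means more efflux inhibition; 0 = negative control wells and 1 = enniatin B 25 µM full block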). The settings on record: S. cerevisiae pump-expressing triplex, Nile Red efflux flow cytometry; at 10 µM; stronger effect = higher value; the pumps come from Candida albicans.
The target in assay [15] is ATP-binding cassette sub-family B member 6 (Homo sapiens) (UniProt Q9NP58). Kind of assay: ABCB6 transporter inhibitors, pilot screen, K562-ABCB6 cells, flow cytometry, validation set (AID 588550;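 active = inhibition above the screen-wide mean plus 3 SD, about 51%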;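 also: 0% = DMSO wells and 100% = benzethonium chloride 70 µM positive control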). Conditions: K562-ABCB6 porphyrin accumulation, 1 h, at 10 µM, stronger effect = higher value.
Assay [16] is described as follows: promoters of myeloid differentiation in arrested cells, primary screen, cell-based, GFP/MAC1 double positive, flow cytometry, validation set (AID 588685;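 active = differentiation response of at least 50%, scaled between solvent and reference control, from cells with both markers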;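 also: compound exposure lasts four days before antibody staining and flow analysis; 0% = DMSO wells and 100% = 5 µM fulvestrant positive control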). The settings on record: ER-HoxA9 marrow cells, stronger effect = higher value, normalized: vehicle 0, fulvestrant 100.

Chain of Beta-adrenergic receptor kinase 1 (Homo sapiens) (P25098 whole entry, looked up): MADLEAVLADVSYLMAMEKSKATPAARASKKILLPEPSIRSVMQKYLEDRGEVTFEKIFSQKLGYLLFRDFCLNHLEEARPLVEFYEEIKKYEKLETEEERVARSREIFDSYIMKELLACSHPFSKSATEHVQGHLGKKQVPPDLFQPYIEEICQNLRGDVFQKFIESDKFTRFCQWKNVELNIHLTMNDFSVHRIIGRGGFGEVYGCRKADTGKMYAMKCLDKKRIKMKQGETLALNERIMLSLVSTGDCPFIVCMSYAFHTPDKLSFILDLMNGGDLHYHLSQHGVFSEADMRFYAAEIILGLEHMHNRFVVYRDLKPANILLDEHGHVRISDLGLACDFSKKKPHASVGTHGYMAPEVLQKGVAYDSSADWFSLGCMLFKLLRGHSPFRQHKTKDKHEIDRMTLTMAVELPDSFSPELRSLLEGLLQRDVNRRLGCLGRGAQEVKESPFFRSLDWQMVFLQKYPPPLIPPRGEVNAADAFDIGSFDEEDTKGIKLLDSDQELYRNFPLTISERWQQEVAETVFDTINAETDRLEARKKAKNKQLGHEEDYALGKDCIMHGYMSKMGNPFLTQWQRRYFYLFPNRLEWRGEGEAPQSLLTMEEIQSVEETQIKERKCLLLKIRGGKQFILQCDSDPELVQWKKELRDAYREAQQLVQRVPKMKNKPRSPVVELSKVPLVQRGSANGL
Chain of AP-2 complex subunit beta (Homo sapiens) (P63010 whole entry, looked up, the tested form may be a part, one chain of several): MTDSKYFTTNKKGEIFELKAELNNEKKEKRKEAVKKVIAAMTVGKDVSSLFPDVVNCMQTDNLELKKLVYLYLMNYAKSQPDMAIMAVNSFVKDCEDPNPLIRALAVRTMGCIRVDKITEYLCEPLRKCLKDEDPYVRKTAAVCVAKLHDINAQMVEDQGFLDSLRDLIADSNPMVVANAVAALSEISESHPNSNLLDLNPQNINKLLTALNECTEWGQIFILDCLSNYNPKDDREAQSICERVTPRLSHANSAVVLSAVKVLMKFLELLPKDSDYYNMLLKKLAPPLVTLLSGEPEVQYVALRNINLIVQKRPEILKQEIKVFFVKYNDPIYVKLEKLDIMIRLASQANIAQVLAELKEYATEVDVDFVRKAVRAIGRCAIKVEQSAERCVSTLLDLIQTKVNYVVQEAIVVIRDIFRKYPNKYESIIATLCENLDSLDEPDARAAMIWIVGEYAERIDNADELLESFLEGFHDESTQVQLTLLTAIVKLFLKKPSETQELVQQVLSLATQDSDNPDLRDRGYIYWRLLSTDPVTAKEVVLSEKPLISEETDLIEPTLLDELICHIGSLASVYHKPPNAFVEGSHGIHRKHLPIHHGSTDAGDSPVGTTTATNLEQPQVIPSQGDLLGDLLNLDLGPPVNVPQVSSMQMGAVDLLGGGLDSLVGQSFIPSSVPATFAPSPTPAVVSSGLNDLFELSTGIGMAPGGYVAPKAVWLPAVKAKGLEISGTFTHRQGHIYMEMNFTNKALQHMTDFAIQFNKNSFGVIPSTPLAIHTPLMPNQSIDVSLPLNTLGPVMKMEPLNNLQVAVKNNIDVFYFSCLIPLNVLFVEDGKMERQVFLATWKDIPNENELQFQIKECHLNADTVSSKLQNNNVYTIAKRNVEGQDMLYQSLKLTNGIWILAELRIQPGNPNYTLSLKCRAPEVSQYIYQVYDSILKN
Chain of Beta-2 adrenergic receptor (Homo sapiens) (P07550 whole entry, looked up): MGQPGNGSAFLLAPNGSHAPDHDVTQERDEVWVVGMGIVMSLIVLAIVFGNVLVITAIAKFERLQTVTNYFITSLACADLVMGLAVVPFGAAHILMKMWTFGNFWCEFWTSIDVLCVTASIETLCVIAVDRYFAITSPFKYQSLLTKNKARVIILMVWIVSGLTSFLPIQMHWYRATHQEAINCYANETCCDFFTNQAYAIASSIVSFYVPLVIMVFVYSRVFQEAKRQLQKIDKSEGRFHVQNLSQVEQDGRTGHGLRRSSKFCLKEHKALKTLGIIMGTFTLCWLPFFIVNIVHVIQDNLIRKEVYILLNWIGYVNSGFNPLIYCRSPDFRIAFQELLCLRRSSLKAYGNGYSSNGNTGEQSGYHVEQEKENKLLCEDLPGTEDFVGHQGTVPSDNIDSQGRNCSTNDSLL
Chain of ATP-binding cassette sub-family B member 6 (Homo sapiens) (Q9NP58 whole entry, looked up): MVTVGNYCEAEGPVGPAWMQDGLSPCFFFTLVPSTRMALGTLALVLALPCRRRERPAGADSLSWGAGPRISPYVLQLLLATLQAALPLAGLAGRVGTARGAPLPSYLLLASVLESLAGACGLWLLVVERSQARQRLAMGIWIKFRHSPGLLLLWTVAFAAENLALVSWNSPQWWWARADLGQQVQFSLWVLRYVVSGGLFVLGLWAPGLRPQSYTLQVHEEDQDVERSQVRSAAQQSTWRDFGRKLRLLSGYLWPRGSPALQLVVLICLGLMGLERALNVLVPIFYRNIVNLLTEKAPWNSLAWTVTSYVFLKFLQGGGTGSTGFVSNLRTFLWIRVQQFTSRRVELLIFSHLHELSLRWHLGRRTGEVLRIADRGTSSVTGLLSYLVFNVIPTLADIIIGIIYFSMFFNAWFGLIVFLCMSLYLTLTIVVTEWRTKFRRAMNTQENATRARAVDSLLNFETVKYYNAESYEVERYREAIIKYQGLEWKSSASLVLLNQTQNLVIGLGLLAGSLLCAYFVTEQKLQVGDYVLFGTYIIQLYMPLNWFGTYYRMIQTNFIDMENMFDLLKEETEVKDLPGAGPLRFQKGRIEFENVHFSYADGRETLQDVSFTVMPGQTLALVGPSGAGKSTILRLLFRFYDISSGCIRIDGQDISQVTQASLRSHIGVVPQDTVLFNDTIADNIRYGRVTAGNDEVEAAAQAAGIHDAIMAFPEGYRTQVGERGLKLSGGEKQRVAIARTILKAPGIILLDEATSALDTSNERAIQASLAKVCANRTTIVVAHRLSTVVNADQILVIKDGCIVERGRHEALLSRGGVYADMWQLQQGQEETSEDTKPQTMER
Chain of Integrin beta-1 (Homo sapiens) + Integrin alpha-4 (Homo sapiens) (P05556 whole entry, looked up): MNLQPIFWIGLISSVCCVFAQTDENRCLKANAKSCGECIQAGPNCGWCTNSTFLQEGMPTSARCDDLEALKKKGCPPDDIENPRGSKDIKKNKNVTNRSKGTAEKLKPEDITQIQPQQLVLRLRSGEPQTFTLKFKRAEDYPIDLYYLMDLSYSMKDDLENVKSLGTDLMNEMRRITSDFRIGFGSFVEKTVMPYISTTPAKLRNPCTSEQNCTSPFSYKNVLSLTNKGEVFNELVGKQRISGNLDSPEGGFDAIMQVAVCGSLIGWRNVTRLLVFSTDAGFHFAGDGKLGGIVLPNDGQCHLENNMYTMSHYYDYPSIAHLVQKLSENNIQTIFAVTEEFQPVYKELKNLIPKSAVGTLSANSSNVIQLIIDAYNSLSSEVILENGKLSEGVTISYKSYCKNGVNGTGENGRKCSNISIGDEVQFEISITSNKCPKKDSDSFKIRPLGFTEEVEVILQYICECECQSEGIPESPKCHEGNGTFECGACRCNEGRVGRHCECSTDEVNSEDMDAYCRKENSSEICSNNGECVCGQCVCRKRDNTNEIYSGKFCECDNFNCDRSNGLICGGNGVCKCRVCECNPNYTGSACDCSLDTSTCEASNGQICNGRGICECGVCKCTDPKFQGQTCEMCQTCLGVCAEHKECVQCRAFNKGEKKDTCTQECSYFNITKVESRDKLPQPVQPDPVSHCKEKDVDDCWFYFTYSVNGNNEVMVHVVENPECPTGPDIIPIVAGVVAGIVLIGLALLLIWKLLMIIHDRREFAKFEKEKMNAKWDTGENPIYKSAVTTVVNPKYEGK
Chain of Integrin beta-1 (Homo sapiens) + Integrin alpha-4 (Homo sapiens) (P13612 whole entry, looked up): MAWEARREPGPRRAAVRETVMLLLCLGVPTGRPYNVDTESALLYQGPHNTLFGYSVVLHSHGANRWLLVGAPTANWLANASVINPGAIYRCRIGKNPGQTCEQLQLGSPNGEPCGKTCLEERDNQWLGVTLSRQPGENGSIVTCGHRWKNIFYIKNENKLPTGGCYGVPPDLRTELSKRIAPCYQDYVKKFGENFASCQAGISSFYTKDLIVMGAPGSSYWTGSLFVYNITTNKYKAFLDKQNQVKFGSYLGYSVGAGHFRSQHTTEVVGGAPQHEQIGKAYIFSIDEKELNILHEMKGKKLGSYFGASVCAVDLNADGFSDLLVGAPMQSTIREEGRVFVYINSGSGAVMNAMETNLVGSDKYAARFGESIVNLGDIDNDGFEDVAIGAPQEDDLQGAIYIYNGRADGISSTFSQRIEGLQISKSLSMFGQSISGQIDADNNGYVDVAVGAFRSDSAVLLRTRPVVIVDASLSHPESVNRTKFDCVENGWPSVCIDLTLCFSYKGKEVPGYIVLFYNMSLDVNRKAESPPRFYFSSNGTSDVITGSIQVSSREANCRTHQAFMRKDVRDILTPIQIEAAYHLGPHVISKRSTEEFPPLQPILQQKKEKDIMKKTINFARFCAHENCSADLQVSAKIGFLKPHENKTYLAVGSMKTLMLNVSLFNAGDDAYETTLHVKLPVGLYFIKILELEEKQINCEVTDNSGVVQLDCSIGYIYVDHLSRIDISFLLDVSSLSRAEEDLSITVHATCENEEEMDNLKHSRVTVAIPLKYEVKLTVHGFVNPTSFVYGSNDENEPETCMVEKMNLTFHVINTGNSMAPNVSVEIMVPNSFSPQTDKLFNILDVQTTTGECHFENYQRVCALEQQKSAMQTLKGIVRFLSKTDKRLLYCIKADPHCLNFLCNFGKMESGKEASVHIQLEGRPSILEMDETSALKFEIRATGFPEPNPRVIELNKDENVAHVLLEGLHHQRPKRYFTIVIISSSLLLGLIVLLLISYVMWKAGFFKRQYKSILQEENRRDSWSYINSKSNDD

On to `O=C(O)C1CSC(c2ccco2)N1` (stereo not given), for which the percent of DMSO control GFP in [1] is 102% (inactive). Besides, the GFP response vs DMSO in assay [2] was 103% (inactive); in [4], 120% (inactive). Moreover, in assay [3], the percent response of DMSO control was 102% (inactive). The GFP response, % of DMSO in [5] is 124% (inactive). For the same molecule, the double positive events in assay [6] came to 60.6%. Further, the vesicle binding response in assay [6] is 168% (inactive). Further, the values for the inhibition in assay [7], in assay [11] and in assay [15] were -19% (inactive), 10% (inactive) and 2% (inactive), respectively. Besides, in [8], the superoxide response (% of plate) was 100% (inactive). The aptamer binding inhibition in assay [9] is 33% (active). In addition, the response in [10] was -18.6% (inactive); in assay [12] it was -1.58% (inactive). The binding (% of control) in [13] was 99.5% (inactive). Also, the efflux inhibition (fraction of control) in [14] is 0.04 (inactive). Moreover, in [16], the differentiation response is -2.03% (inactive).

In the case of `O=C(O)c1ccccc1Nc1cccc(C(F)(F)F)c1`, in [1], the percent of DMSO control GFP was 95% (inactive). For the same molecule, the GFP response vs DMSO in assay [2] is 103% (inactive); in assay [4] it was 93.1% (inactive). Moreover, the percent response of DMSO control in [3] is 88.2% (inactive). Besides, in assay [5], the GFP response, % of DMSO was 82.4% (inactive). Further, in assay [6], the double positive events came out at 74%. In addition, the vesicle binding response in [6] was 7820% (inactive). Further, the inhibition is -15.4% (inactive) in assay [7], -15.2% (inactive) in assay [11] and 112% (active) in assay [15]. For the same molecule, the superoxide response (% of plate) in assay [8] was 98.3% (inactive). Further, the aptamer binding inhibition in assay [9] was 2% (inactive). Further, the response in assay [10] was -9.88% (inactive); in assay [12], 1.34% (inactive). Also, in [13], the binding (% of control) is 98.2% (inactive). In addition, the efflux inhibition (fraction of control) in assay [14] is -0.24 (inactive). Also, the differentiation response in assay [16] is 18.4% (inactive).

For `CC(C)CCNC(=O)[C@H](CC(C)C)NC(=O)[C@H]1O[C@@H]1C(=O)O`, the percent of DMSO control GFP in [1] is 108% (inactive). In addition, the values for the GFP response vs DMSO in assay [2] and in [4] were 101% (inactive) and 93.3% (inactive), respectively. Further, the percent response of DMSO control in assay [3] was 112% (inactive). Further, the GFP response, % of DMSO in assay [5] is 107% (inactive). In assay [6], this molecule yielded a double positive events of 52.8%. The vesicle binding response in [6] is 39.4% (active). In addition, the inhibition is -4.6% (inactive) in assay [7], -12.3% (inactive) in [11] and 3% (inactive) in assay [15]. In assay [8], the superoxide response (% of plate) was 96.2% (inactive). In addition, the aptamer binding inhibition in assay [9] was 3% (inactive). For the same molecule, the response is -6.13% (inactive) in assay [10] and 1.19% (inactive) in assay [12]. Further, in assay [13], the binding (% of control) is 98.4% (inactive). Further, the efflux inhibition (fraction of control) in assay [14] was 0.08 (inactive). Further, the differentiation response in assay [16] was -1.71% (inactive).

On to `CCN(CCCc1ccccc1)CCCc1ccccc1`, for which the percent of DMSO control GFP in assay [1] is 100% (inactive). In addition, the results for the GFP response vs DMSO in [2] and in assay [4] were 103% (inactive) and 106% (inactive), respectively. Moreover, the percent response of DMSO control in [3] was 102% (inactive). Also, in assay [5], the GFP response, % of DMSO is 118% (inactive). Also, the double positive events in [6] amounted to 63.1%. Further, in assay [6], the vesicle binding response was 202% (inactive). The inhibition in assay [7] is 27.8% (inactive); in assay [11], 34.3% (inactive); in [15], 3% (inactive). For the same molecule, in assay [8], the superoxide response (% of plate) is 118% (inactive). Moreover, the aptamer binding inhibition in [9] was 0% (inactive). In addition, the response in assay [10] was -9.83% (inactive); in [12], -9.09% (inactive). For the same molecule, the binding (% of control) in assay [13] was 103% (inactive). Also, the efflux inhibition (fraction of control) in assay [14] was 0.04 (inactive). In assay [16], the differentiation response was -9.91% (inactive).

In the case of `Cc1cn([C@H]2C[C@H](N=[N+]=[N-])[C@@H](CO)O2)c(=O)[nH]c1=O`, the percent of DMSO control GFP in assay [1] was 94.2% (inactive). The GFP response vs DMSO in assay [2] is 138% (inactive); in assay [4] it was 82.5% (inactive). In addition, in assay [3], the percent response of DMSO control was 110% (inactive). The GFP response, % of DMSO in assay [5] was 95.9% (inactive). Besides, in assay [6], the double positive events was found to be 61.7%. Moreover, the vesicle binding response in assay [6] is 179% (inactive). Moreover, the inhibition in assay [7] was 16.2% (inactive); in [11] it was -5.32% (inactive); in assay [15], 13% (inactive). Further, the superoxide response (% of plate) in [8] is 88.8% (inactive). Moreover, the aptamer binding inhibition in assay [9] was 6% (inactive). The response is 2.53% (inactive) in [10] and 9.2% (inactive) in assay [12]. In assay [13], the binding (% of control) was 103% (inactive). The efflux inhibition (fraction of control) in assay [14] was 0.05 (inactive). Moreover, the differentiation response in assay [16] is 14.7% (inactive).

The term inhibition denotes the change of the read-out against control, counted positive when it falls.
